From PubChem BioAssay (NCATS)
Inconclusive results are not listed. A number with no mark means an inactive call. The call rests on the fitted dose curve; in most records, active means well fitted inhibition curve with a large enough effect; inconclusive means small, poorly fitted or top-dose-only effect; inactive means flat fitted curve, though single readings scatter.
On the % scale 0 is the no-effect control and ±100 the full control effect.

The molecules below were run against Calcium and integrin-binding protein 1 (Homo sapiens) (UniProt Q99828) (assay: Primary qHTS for Identification of Calcium Integrin Binding Protein 1 (CIB1) Competitor (AID 1508620; further: top concentration of the series differs between compounds)). Conditions: CIB1-GST / FITC-alphaIIb peptide fluorescence polarization; series mostly up to 114 µM; activity change, negative = inhibition: at the top concentration.
Chain of Calcium and integrin-binding protein 1 (Homo sapiens) (Q99828 whole entry, looked up): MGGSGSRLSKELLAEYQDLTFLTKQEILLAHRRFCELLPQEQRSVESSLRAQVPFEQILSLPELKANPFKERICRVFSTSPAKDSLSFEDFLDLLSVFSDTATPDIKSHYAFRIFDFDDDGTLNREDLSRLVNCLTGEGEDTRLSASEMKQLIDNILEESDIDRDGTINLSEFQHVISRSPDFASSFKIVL
Outline: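 Fluorescence polarization competition: GST-tagged CIB1 (1 uM final) preincubated with compound 15 min at room temperature, then FITC-labelled alphaIIb peptide (100 nM final) added. After 15 min at room temperature, polarization read at Ex 480/Em 540.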
With Oc1cccc(C2NC(=S)Nc3cccc(F)c32)c1 (centres undefined) the “activity change, negative = inhibition” value was 0.2%.
In the case of C[C@@H]1CC[C@@]23CC[C@]4(C)[C@@](C=CC5[C@@]6(C)CC[C@H](O)C(C)(C)C6CC[C@]54C)(OC2=O)C3[C@H]1C (some centres undefined), the “activity change, negative = inhibition” value is reported as 4.49% [at 57.7 µM].
In the case of Fc1ccc(N2CCN(CCC3OCCc4ccccc43)CC2)cc1 (centres undefined), the “activity change, negative = inhibition” value is reported as -2.27%.
For CCOc1cc(C(C)(C)C)ccc1C1=NC(C)(c2ccc(Cl)cc2)C(C)(c2ccc(Cl)cc2)N1C(=O)N1CCN(CCCS(C)(=O)=O)CC1 (centres undefined), the “activity change, negative = inhibition” value was -10.6%.
In the case of COc1cc2c(cc1O)C1(Cc3ccc4c(c3C1O)OCO4)[N+](C)([O-])CC2 (centres undefined), the “activity change, negative = inhibition” value is reported as 3.61% [at 57.7 µM].
With CC1CCCC(O)CCC/C=C/c2cc(OS(=O)(=O)O)cc(O)c2C(=O)O1 (centres undefined) the “activity change, negative = inhibition” value was -11.1% [at 57.7 µM].
In the case of Cc1ccc(C)c(NC(=O)[C@@H]2CCCN2S(=O)(=O)c2cccc3cccnc23)c1, the “activity change, negative = inhibition” value is reported as 2.51%.
For CCc1cccc(CC)c1-n1c(C=C(C)C)c(C(=O)N2CCNCC2)cc(-c2nc(-c3ccc(C(F)(F)F)cc3)cs2)c1=O, the “activity change, negative = inhibition” value was 2.31% [at 57.7 µM].
CC1(C)SCCN(S(=O)(=O)c2ccc(Oc3ccncc3)cc2)[C@H]1C(=O)NO was tested, and the “activity change, negative = inhibition” value was -4.68%.
Cc1cc(-c2nc(-c3ccc(OC(F)(F)F)cc3)no2)nn1Cc1ccnc(N2CCN(C3CC3)CC2)c1 was tested, and the “activity change, negative = inhibition” value was 2.08%.
C=CC(C)(O)CC/C=C(\C)C(=O)OC1C(O)C(CO)OC(OC(=O)C23CCC(C)(C)CC2C2=CCC4C5(C)CCC(OC6OC(COC7OCC(OC(C)=O)C(O)C7OC7OC(COC(C)=O)C(O)C(O)C7OC(C)=O)C(O)C(O)C6OC6OCC(O)C(O)C6O)C(C)(C)C5CCC4(C)C2(C)C(O)C3O)C1OC1OCC(OC2OCC(O)C(OC3OCC(O)C(O)C3O)C2O)C(O)C1O (centres undefined) showed an activity change, negative = inhibition of 5.75% [at 12.4 µM].
CC(C)=CCC/C(C)=C/COCC1OC(n2ccc(=O)[nH]c2=O)C(O)C1O (centres undefined) was tested, and the “activity change, negative = inhibition” value was 3.97% [at 57.7 µM].
With C=C1/C(=C/C=C2\CCC[C@]3(C)[C@@H]([C@H](C)CC[C@@H](O)C(C)(C)O)CC[C@@H]23)C[C@@H](O)C[C@@H]1O the “activity change, negative = inhibition” value was -4.64%.
O=C(NCCO)c1cccc(-c2cc(Nc3ccc(OC(F)(F)F)cc3)ncn2)c1 was tested, and the “activity change, negative = inhibition” value was -4.17%.
CCC(C)C1NC(=O)C(Cc2ccccc2)NC(=O)C(CCCCCC(=O)C(O)CO)NC(=O)C2CCCCN2C1=O (centres undefined) was tested, and the “activity change, negative = inhibition” value was -0.317% [at 30.2 µM].
COc1c(F)cccc1C(=O)N1C[C@@H](C)CC[C@H]1CNc1ccc(Br)cn1 was tested, and the “activity change, negative = inhibition” value was 2.43%.
NC(N)=N/N=C/c1ccccc1Cl was tested, and the “activity change, negative = inhibition” value was -4.59%.
With Nc1c(S(=O)(=O)c2ccccc2)c2nc3ccccc3nc2n1-c1ccc(F)cc1 the “activity change, negative = inhibition” value was 2.6%.
For CC(=O)OC1CCC2(C)C(CCC3(C)C2CC=C2C4C(C)C(C)CCC4(C)CCC23C)C1(C)C(=O)O (centres undefined), the “activity change, negative = inhibition” value was -3.69% [at 57.7 µM].
CC(C)(O)C1Cc2c(ccc(C(=O)CCc3ccccc3)c2O)O1 (centres undefined) was tested, and the “activity change, negative = inhibition” value was 1.4% [at 57.7 µM].
In the case of Cc1ccc(N2CCN(CCC3NC(=O)c4ccccc43)CC2)cc1C (centres undefined), the “activity change, negative = inhibition” value is reported as -3.01%.
In the case of O=C(O)c1ccc(N2C(=O)/C(=C/c3ccc(-c4ccc([N+](=O)[O-])cc4)o3)C=C2c2ccccc2)cc1, the “activity change, negative = inhibition” value is reported as -9.56%.
With COc1ccc(CCc2nc3c(C)c(-c4c(C)noc4C)c(C)cc3n2CCN2CCOCC2)cc1 the “activity change, negative = inhibition” value was 4.06%.
In the case of CC(=O)OC1C(OC(=O)c2ccccc2)C2C(C)(C)CCC(OC(C)=O)C2(C)C23CCC(C)(C2)C(=O)CC13 (centres undefined), the “activity change, negative = inhibition” value is reported as 3.8% [at 57.7 µM].
In the case of C=C(C)[C@@H]1CC=C(COC(=O)NC(=O)c2ncn3c(=O)n(C)nnc23)CC1, the “activity change, negative = inhibition” value is reported as -11.4%.
For CC(C)=C[C@@H]1[C@H](CO[C@@H]2O[C@H](CO)[C@@H](O)[C@H](O)[C@H]2O)C1(C)C, the “activity change, negative = inhibition” value was 0.846% [at 57.7 µM].
COc1c(C)cnc(Cn2cc(C#CCC(C)(C)O)c3c(Cl)nc(N)nc32)c1C was tested, and the “activity change, negative = inhibition” value was 3.32%.
With CCOc1ccc(CCNC(=O)c2cc3sc(Cl)cc3n2C)cc1OCC the “activity change, negative = inhibition” value was 2.23%.
C=C1CCC2C(C)(C)CCCC2(C)C1CC/C(C)=C\CO (centres undefined) was tested, and the “activity change, negative = inhibition” value was 0.875%.
CCN(Cc1cc(Nc2nc(C)cn3c(-c4cn[nH]c4)cnc23)sn1)C(C)(C)CO was tested, and the “activity change, negative = inhibition” value was 3.15%.
Cc1ccc(C(C)C)c(O[C@@H]2O[C@H](CO)[C@@H](O)[C@H](O)[C@H]2O)c1 was tested, and the “activity change, negative = inhibition” value was 2.21% [at 57.7 µM].
In the case of O=C(NCCCc1ccccc1)c1cccc(-c2cc(O)c3ncccc3c2)c1, the “activity change, negative = inhibition” value is reported as -0.0789%.
In the case of OC(CC1c2ccccc2-c2cncn21)C1CCCCC1 (centres undefined), the “activity change, negative = inhibition” value is reported as -3.33%.
In the case of COc1ccc(S(=O)(=O)Nc2c(C)cc(C)cc2C)cc1, the “activity change, negative = inhibition” value is reported as 1.64%.
With O=C(c1cc(Cc2n[nH]c(=O)c3ccccc23)ccc1F)N1CCCNCC1 the “activity change, negative = inhibition” value was 1.4%.
With Cc1nc(C(=O)N2CCC[C@H]2Cc2nnc(-c3ccccc3)o2)c(-c2ccccc2F)s1 the “activity change, negative = inhibition” value was 4.54%.
In the case of COc1ccc(S(=O)(=O)Nc2cc(Cl)cc(Cl)c2OC)cc1N1CCNCC1, the “activity change, negative = inhibition” value is reported as -9.9%.
With CC(=O)O[C@H]1CC[C@]2(C)[C@H]3CC[C@]4(C)Oc5oc(C)cc(=O)c5C[C@H]4[C@]3(C)CC[C@H]2C1(C)C the “activity change, negative = inhibition” value was 2.98% [at 57.7 µM].
Cc1ccnn1-c1ccc(C(=O)N2CCN(S(=O)(=O)c3ccc(Cl)c(C(F)(F)F)c3)CC2)cc1 was tested, and the “activity change, negative = inhibition” value was -1.76%.
